Reference: PubChem BioAssay (EPA / NIEHS)
The source made the active and inactive calls. The calls were made as follows: active = hit-call score of the fitted dose curve at least 0.9, where 1 is the maximum; inactive = score below 0.9.

Legend:
[1] = ATG_CRE_CIS: Attagene CIS-FACTORIAL HepG2 Assay for human cAMP Responsive Element (CRE) binding protein 3 (AID 2282926); settings: HepG2 CRE cis-reporter, Attagene multiplexed mRNA; actives raise or lower the signal
Summary of the method: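 Endogenous CRE-binding activity in HepG2 is reported through a cis-regulated transfected reporter. Following a day of exposure, mRNA levels are determined by reverse transcription PCR and fluorescent fragment analysis; fits run in both directions versus DMSO.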

[2] = biological target: CCAAT/enhancer-binding protein beta (Homo sapiens) (UniProt P17676); assay: ATG_C_EBP_CIS: Attagene CIS-FACTORIAL HepG2 Assay for human CCAAT/Enhancer Binding Protein (C/EBP) beta (AID 2282927); settings: HepG2 Attagene cis-factorial transcription factor reporter; actives raise or lower the signal
CCAAT/enhancer-binding protein beta (Homo sapiens), sequence (P17676 whole entry, looked up, the tested form may be a part): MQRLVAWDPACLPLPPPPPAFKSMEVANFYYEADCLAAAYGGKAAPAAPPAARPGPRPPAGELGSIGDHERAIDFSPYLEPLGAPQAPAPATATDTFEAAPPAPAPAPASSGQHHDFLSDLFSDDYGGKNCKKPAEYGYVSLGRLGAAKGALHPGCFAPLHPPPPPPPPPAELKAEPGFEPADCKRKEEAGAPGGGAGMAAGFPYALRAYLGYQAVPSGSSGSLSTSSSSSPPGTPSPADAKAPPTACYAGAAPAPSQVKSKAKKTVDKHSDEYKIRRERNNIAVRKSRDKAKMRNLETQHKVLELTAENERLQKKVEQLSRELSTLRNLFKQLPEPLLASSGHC
Summary of the method: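 Endogenous C/EBPb-driven reporter transcripts measured in transfected human HepG2 cells at 24 h via RT-PCR and capillary electrophoresis of labelled fragments. Activity fitted in both directions relative to DMSO baseline.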

[3] = ATG_CMV_CIS: Attagene CIS-FACTORIAL HepG2 Assay for human CMV (Internal Marker) (AID 2282928); settings: HepG2 CMV promoter reporter, transcription factor profiling; actives raise or lower the signal;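 also: endpoint acts as a background internal control marker rather than a target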
Summary of the method: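 After transient transfection of HepG2 with reporter transcription units driven by cis-regulatory promoters, cells receive test chemical for 24 h. Labeled reporter amplicons, digested with HpaI, are sized and quantified by capillary electrophoresis against DMSO.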

[4] = ATG_DR4_LXR_CIS: Attagene CIS-FACTORIAL HepG2 Assay for human Liver X Receptor (LXR), DR4 submotif (AID 2282929); settings: HepG2 Attagene DR4 cis-reporter, mRNA transcription; actives raise or lower the signal
Summary of the method: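 HepG2, transient MRTU transfection, cis-element (DR4) promoter; 24 h compound exposure; total RNA → oligo(dT) RT → PCR → 6-FAM primer extension → HpaI cut → CE. Gain/loss vs DMSO, bidirectional fit.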

[5] = biological target: Aryl hydrocarbon receptor (Homo sapiens) (UniProt P35869); assay: ATG_Ahr_CIS: Attagene CIS-FACTORIAL HepG2 Assay for human Aryl Hydrocarbon Receptor (Ahr) (AID 2282930); settings: HepG2 AhR cis-factorial reporter transcription; actives raise or lower the signal
Aryl hydrocarbon receptor (Homo sapiens), sequence (P35869 whole entry, looked up): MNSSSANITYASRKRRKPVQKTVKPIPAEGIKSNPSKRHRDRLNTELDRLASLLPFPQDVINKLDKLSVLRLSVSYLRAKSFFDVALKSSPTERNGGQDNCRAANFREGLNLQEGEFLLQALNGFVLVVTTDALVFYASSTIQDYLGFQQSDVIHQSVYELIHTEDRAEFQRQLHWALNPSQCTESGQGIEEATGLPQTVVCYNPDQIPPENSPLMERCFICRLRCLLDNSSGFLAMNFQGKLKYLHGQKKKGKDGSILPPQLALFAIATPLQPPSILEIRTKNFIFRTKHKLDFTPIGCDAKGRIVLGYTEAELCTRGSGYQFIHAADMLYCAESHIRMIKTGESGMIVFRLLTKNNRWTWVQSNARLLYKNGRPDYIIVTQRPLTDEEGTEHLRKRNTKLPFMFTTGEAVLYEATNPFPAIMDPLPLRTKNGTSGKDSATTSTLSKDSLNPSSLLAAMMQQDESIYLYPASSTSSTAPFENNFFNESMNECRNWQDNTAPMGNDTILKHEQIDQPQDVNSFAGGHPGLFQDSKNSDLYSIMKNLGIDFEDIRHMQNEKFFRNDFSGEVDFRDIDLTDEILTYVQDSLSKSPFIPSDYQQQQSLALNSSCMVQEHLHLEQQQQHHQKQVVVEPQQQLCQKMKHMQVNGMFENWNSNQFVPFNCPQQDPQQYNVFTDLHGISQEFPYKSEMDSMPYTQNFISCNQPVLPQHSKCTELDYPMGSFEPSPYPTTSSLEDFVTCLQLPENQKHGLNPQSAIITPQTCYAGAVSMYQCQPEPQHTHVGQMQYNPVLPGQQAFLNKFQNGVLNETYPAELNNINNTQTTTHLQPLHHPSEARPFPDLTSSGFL
Summary of the method: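 Reporter mRNA levels, quantified by RT-PCR and fluorescent capillary electrophoresis, reflect endogenous AhR transcriptional activity in HepG2 cells carrying transfected cis-promoter reporter constructs. Readout at 24 h post-dose; gain or loss fitted against DMSO baseline.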

[6] = ATG_AP_2_CIS: Attagene CIS-FACTORIAL HepG2 Assay for human Activator Protein 2 (AP-2) (AID 2282932); settings: HepG2 AP-2 cis-reporter, Attagene transcription factor profiling; actives raise or lower the signal
Summary of the method: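 Step one: transient transfection of HepG2 with reporter transcription units. Step two: 24 h chemical exposure. Step three: RNA extraction, RT-PCR, labelled fragment analysis by capillary electrophoresis; DMSO serves as baseline.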

[7] = ATG_BRE_CIS: Attagene CIS-FACTORIAL HepG2 Assay for human Bone Morphogenetic Protein (BMP) Response Element (BRE) (AID 2282933); settings: HepG2 BMP response element reporter, Attagene transcription factor profiling; actives raise or lower the signal
Summary of the method: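 HepG2 cells transiently transfected with CIS reporter units (endogenous TF activity, BMP response element), dosed 24 h. Reporter mRNA quantified by RT-PCR, fluorescent labelling and capillary electrophoresis; bidirectional fit vs DMSO baseline.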

[8] = biological target: Retinoic acid receptor alpha (Homo sapiens) (UniProt P10276); assay: ATG_DR5_RAR_CIS: Attagene CIS-FACTORIAL HepG2 Assay for human Retinoic Acid Receptor Alpha (RARE), DR5 submotif (AID 2282934); settings: HepG2 Attagene cis-factorial RARE DR5 reporter, mRNA; actives raise or lower the signal;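 as to AC50: reporter responds to endogenous RAR alpha beta and gamma in HepG2 not RARA alone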
Retinoic acid receptor alpha (Homo sapiens), sequence (P10276 whole entry, looked up): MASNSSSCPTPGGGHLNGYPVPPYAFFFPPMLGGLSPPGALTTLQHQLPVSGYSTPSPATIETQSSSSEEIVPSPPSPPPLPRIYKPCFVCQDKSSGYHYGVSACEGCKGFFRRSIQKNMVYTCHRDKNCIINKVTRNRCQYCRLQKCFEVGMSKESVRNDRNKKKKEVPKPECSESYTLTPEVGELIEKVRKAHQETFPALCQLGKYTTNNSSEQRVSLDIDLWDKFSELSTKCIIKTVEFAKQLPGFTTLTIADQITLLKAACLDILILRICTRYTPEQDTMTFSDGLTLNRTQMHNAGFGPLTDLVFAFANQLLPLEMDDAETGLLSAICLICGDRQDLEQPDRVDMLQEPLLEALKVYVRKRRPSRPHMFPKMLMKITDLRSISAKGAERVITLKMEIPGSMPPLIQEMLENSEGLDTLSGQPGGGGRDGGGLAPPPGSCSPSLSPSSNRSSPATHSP
Summary of the method: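 Reporter transcripts from a DR5-regulated unit, measured via RT-PCR plus capillary electrophoresis, reflect endogenous RAR activity in transiently transfected human HepG2 liver cells. Exposure lasted 24 h; gain or loss of signal scored against DMSO.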

[9] = biological target: Transcription factor E2F1 (Homo sapiens) (UniProt Q01094); assay: ATG_E2F_CIS: Attagene CIS-FACTORIAL HepG2 Assay for human E2F Transcription Factor 1 (AID 2282935); settings: HepG2 Attagene cis-reporter, E2F reporter RNA transcripts; actives raise or lower the signal
Transcription factor E2F1 (Homo sapiens), sequence (Q01094 whole entry, looked up): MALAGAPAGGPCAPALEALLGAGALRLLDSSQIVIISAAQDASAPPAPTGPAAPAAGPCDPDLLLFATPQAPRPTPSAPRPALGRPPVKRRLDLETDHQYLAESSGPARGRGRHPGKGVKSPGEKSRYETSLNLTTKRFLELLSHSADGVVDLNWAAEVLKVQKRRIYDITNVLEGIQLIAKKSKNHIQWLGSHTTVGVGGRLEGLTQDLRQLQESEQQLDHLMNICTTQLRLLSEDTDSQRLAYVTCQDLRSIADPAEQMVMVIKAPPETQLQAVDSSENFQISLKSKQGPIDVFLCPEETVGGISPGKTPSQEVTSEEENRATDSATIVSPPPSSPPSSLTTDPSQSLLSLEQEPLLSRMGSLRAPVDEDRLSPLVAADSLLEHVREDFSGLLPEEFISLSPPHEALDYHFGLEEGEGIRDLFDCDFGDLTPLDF
Summary of the method: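 Total RNA from 24 h-treated, reporter-transfected HepG2 cells undergoes DNase I treatment, oligo(dT) reverse transcription, PCR and 6-FAM primer extension before capillary electrophoresis.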

[10] = ATG_E_Box_CIS: Attagene CIS-FACTORIAL HepG2 Assay for human Enhancer Box (E-box) (AID 2282936); settings: HepG2 E-box cis-reporter transcription, actives raise or lower the signal
Summary of the method: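 DMSO served as negative control and baseline for bidirectional fitting. Human hepatoma HepG2 cells, transiently transfected with cis-reporter constructs, were dosed 24 h; reporter mRNA read by RT-PCR and capillary electrophoresis.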

[11] = ATG_M_61_CIS: Attagene CIS-FACTORIAL HepG2 Assay for M61 Transcription Factor (Internal Marker) (AID 2282937); settings: HepG2 Attagene CIS-FACTORIAL M61 internal marker reporter; actives raise or lower the signal
Summary of the method: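 Human liver HepG2, transient MRTU transfection (cis promoter elements), 24 h compound. Total RNA → oligo(dT) RT → PCR → FAM label → HpaI → CE. Internal background marker; bidirectional fitting, DMSO = baseline.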

[12] = ATG_EGR_CIS: Attagene CIS-FACTORIAL HepG2 Assay for human Early Growth Response 1 (EGR1) (AID 2282938); settings: HepG2 Attagene CIS-FACTORIAL EGR reporter mRNA; actives raise or lower the signal
Summary of the method: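 Transient transfection of human HepG2 with multiple cis-regulated reporter units, chemical exposure 24 h, total RNA isolated. Reverse transcription, PCR, fluorescent labelling and capillary electrophoresis quantify reporter transcripts; activity fitted bidirectionally against DMSO.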

[13] = ATG_M_19_CIS: Attagene CIS-FACTORIAL HepG2 Assay for M19 Transcription Factor (Internal Marker) (AID 2282939); settings: HepG2 Attagene CIS-FACTORIAL M19 internal marker reporter; actives raise or lower the signal
Summary of the method: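 HepG2 cells transiently transfected with cis-regulated multiplexed reporter units, dosed 24 h. Reporter mRNA quantified by RT-PCR and capillary electrophoresis; internal background marker fitted bidirectionally versus DMSO.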

[14] = ATG_ERE_CIS: Attagene CIS-FACTORIAL HepG2 Assay for Estrogen Response Element (ERE) (AID 2282940); settings: HepG2 ERE cis-reporter, Attagene RNA transcript; actives raise or lower the signal
Summary of the method: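 HepG2 cells transiently transfected with multiplexed cis-element reporter units, measuring endogenous transcription factor activity; ERE reporter mRNA quantified after 24 h exposure by RT-PCR, fluorescent labelling, HpaI digestion and capillary electrophoresis. Bidirectional change versus DMSO.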

[15] = ATG_AP_1_CIS: Attagene CIS-FACTORIAL HepG2 Assay for human Activator Protein 1 (AP-1) (AID 2282931); settings: HepG2 Attagene cis-factorial AP-1 reporter mRNA; actives raise or lower the signal
Summary of the method: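 Transient MRTU transfection of HepG2 → 24 h chemical treatment → RNA isolation, RT-PCR, 6-FAM labelling, HpaI digest → capillary electrophoresis. Fit: bidirectional, DMSO negative control.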

Measured: AC50

NC(=O)CCl
not listed: [14] | [15]
inactive: all other assays above

OC(Cc1ccccc1Cl)(Cn1cncn1)C1(Cl)CC1 (centres undefined)
active: [12] 47.6 µM
not listed: [15]
inactive: all other assays above

c1ccc2sc(SNC3CCCCC3)nc2c1
active: [5] 4.84 µM | [15] 52.1 µM | [6] 149 µM
inactive: all other assays above

CCCCN(CCCCO)N=O
active: [14] 3.06 µM
not listed: [15]
inactive: all other assays above

O=C(CCl)NCO
inactive: all assays above

CCC[N+](CCC)(CCC)CCC
inactive: all assays above

O=C/C(Cl)=C(/Cl)C(=O)O
active: [3] 94.3 µM | [4] 70.7 µM | [6] 61.5 µM | [10] 100 µM | [12] 145 µM
not listed: [14] | [15]
inactive: all other assays above

C=CC(=O)[O][Sn]([CH2]CCC)([CH2]CCC)[CH2]CCC
active: [1] 0.412 µM | [4] 0.607 µM | [5] 0.704 µM | [15] 0.128 µM | [7] 0.217 µM | [8] 0.0229 µM | [10] 0.551 µM | [12] 0.412 µM | [14] 0.0146 µM
inactive: [2] | [3] | [6] | [9] | [11] | [13]

O=[N+]([O-])c1ccc(Nc2ccccc2)cc1
active: [7] 163 µM
inactive: all other assays above

CC(C)[C@H](C(=O)OC(C#N)c1cccc(Oc2ccccc2)c1)c1ccc(OC(F)F)cc1 (some centres undefined)
not listed: [14] | [15]
inactive: all other assays above

N#Cc1ccccc1Cl
not listed: [14] | [15]
inactive: all other assays above

COc1ccc(N)cc1
not listed: [8] | [14]
inactive: all other assays above

Nc1ccc(-c2ccccc2)cc1
active: [14] 32 µM
inactive: all other assays above

CN(N=O)C(N)=O
not listed: [14] | [15]
inactive: all other assays above

C[N+](C)(C)Cc1ccccc1
not listed: [8]
inactive: all other assays above

CC(C)(c1ccccc1)c1cc(-n2nc3ccccc3n2)c(O)c(C(C)(C)c2ccccc2)c1
not listed: [14] | [15]
inactive: all other assays above

Nc1c(Oc2ccccc2)cc(O)c2c1C(=O)c1ccccc1C2=O
active: [5] 1.71 µM | [7] 13.2 µM
not listed: [15]
inactive: all other assays above

C=CCc1ccccc1O
not listed: [14] | [15]
inactive: all other assays above

O=NN1CCCCCC1
not listed: [15]
inactive: all other assays above
